Test results reported in publication PMC6707232.

Legend:
Experiment in all cases: cross-linking mass spectrometry
Details in all cases: not determined
[1] = target: COPS3 (UniProt Q9UNS2)
[2] = target: ELOB (UniProt Q15370)
[3] = target: COPS7B (UniProt Q9H9Q2)
Chain of UniProt Q9H9Q2 (Q9H9Q2 whole entry): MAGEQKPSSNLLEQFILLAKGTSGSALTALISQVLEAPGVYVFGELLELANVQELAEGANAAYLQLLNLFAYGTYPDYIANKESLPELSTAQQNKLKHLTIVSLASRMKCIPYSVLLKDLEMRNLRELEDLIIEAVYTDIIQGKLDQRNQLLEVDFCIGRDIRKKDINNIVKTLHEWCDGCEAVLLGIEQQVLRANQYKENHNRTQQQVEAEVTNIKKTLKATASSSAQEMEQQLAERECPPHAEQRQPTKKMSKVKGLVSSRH

Chain of UniProt Q9UNS2 (Q9UNS2 whole entry): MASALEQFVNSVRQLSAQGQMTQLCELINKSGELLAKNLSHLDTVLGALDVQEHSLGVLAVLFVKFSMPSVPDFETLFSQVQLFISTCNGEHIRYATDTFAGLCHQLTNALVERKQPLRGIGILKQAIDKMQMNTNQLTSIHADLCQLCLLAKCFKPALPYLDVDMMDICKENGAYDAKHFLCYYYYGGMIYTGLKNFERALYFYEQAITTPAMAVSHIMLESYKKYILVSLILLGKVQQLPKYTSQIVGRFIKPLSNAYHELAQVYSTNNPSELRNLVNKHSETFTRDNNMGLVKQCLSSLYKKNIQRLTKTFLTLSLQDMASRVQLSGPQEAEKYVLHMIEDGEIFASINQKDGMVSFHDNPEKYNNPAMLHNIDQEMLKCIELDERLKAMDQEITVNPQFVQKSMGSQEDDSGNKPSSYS
Chain of GPS1 (Q13098 whole entry): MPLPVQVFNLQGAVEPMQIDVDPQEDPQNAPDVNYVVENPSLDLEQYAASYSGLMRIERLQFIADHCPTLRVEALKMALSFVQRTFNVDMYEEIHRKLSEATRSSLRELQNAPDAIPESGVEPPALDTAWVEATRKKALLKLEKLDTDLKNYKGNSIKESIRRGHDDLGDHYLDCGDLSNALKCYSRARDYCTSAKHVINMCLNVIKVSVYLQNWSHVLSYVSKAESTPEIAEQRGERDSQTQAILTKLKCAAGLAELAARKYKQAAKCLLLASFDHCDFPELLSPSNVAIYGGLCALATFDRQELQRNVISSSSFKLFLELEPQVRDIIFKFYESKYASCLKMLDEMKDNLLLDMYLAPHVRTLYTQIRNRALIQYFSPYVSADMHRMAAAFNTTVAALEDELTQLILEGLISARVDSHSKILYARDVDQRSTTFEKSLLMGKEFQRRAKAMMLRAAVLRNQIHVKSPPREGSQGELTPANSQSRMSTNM
Chain of COPS2 (P61201 whole entry): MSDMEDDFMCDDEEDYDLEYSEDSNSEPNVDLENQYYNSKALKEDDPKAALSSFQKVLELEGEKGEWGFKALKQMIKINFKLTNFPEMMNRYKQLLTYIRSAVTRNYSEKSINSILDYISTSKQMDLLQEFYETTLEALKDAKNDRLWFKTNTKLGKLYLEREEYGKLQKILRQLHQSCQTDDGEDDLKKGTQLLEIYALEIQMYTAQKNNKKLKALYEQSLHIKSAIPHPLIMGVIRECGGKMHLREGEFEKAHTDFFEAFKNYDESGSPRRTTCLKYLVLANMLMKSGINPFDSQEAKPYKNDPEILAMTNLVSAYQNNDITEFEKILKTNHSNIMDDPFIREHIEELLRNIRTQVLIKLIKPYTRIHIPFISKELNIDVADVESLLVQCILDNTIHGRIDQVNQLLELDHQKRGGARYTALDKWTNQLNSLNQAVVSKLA
Chain of UniProt Q15370 (Q15370 whole entry): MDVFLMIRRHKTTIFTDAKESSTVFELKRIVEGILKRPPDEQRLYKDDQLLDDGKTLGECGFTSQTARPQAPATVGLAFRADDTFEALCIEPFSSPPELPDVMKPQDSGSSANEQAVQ

Substance | cross-linked residues [1] | cross-linked residues [2] | cross-linked residues [3]
GPS1, Q13098 | K467 - K406 | K158 - K19 | –
COPS2, P61201 | K426 - K243 | – | K426 - K199
